Dicer processing: inhibitors of Dicer pre-microRNA processing, primary screen, biochemical, cat-ELCCA, chemiluminescence; Endoribonuclease Dicer (Homo sapiens), Q9UPY3; cat-ELCCA pre-miR-21 Dicer processing; hits give high values; z-score at 25 µM; 47,000 compounds, 6% hits; in the data active = z-score above about 3, passing the limit was not always enough;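 note: plate controls were vehicle for no effect and no enzyme for full effect; higher signal means more uncleaved substrate so more Dicer inhibition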
The depositor's hits bear a star. The entries come from a sample that favours hits as a whole.

SMILES | Dicer processing
CCOC(=O)c1ccc2nc(C(F)(F)F)nc(N3CC(C)OC(C)C3)c2c1 (configuration not stated) | -1.6
Cc1cccc2c1N(C(=S)Nc1ccccc1Cl)CCC2 | 1.6
Cn1c(-c2ccc(F)cc2)cnc1NCc1ccccc1Cl | 2.1
COC(=O)c1csc2c(C(F)(F)F)cc(N3CCN(C(=O)c4cccs4)CC3)nc12 | 0.81
CCCCN1C(=O)C(O)(c2c[nH]c3ccccc23)c2ccccc21 (configuration not stated) | 0.72
Brc1ccc(CSc2nn3cnnc3s2)cc1 | -0.39
CSc1scc(-c2ccc(Cl)cc2)c1CNC(=O)Nc1ccccc1 | -0.06
O=c1c2cnn(-c3ccccc3)c2nc(-c2ccco2)n1-c1ccccc1 | -0.43
O=C(Nc1cccc(C(F)(F)F)c1)c1cncc(C#Cc2ccccc2)c1 | -2.4
COc1ccc(C(=O)Oc2ccc(Cl)c3cccnc23)cc1OC | 4.5*
COc1ccc(C2CC(=O)c3cn4nc(C(F)(F)F)nc4nc3C2)cc1 (configuration not stated) | 0.64
CC1(C)Cc2c(sc(NC(=O)CN3C(=O)C4CC=C(Cl)CC4C3=O)c2C#N)CO1 (configuration not stated) | 4.8*
COCCCn1c(-c2ccc(Cl)cc2)cc(-c2cccs2)c1-c1ccccc1 | 3.3*
CCOC(=O)C1=NOC2C(=O)N(c3ccc(F)cc3)C(=O)C12 (configuration not stated) | 1.3
O=C1C(Oc2ccccc2)C(c2ccc(F)cc2)N1Cc1ccc2c(c1)OCO2 (configuration not stated) | 3
Cc1ccc(Oc2nc(Cl)nc(Oc3ccc(C)cc3)n2)cc1 | 1.1
O=C(c1cnn2c1NC(c1ccc(Br)cc1)CC2C(F)(F)F)N1CCOCC1 (configuration not stated) | 4.2*
O=C(CSc1nc2ccccc2s1)Nc1ccc(Cl)cc1 | 0.57
Cn1c(-c2ccc(Br)cc2)cnc1NCc1cccc(F)c1 | 2.5
CN1C(=O)C2(/C(=C(/O)c3ccc(Cl)cc3)C(=O)C(=O)N2CCN2CCOCC2)c2ccccc21 (configuration not stated) | -0.98
Cc1c(NC(N)=S)c(=O)n(-c2ccccc2)n1C | -0.14
NC(=O)c1nn2c(c1Cl)NC(c1ccc(Cl)cc1)CC2C(F)(F)F (configuration not stated) | 3.5*
O=S(=O)(Oc1ccc(Cl)cc1)c1sc(Br)cc1Br | -1.2
CC(C#N)(Nc1ccccc1)c1ccc(F)cc1 (configuration not stated) | -0.21
Cc1ccc(CSc2n[nH]c(-c3ccc(C(C)(C)C)cc3)n2)cc1 | 1.1
SMILES | Dicer processing
Cc1ccc(-c2nc3cc(N)ccc3o2)cc1 | 4.7*
Cc1cccc(C2Nc3cccc4cccc(c34)N2)c1 | 3.6*
COc1ccccc1NC(=O)N1c2ccccc2Sc2ccccc21 | 3.1*
COC(=O)C1=C(C)NC2=C(C(=O)CCC2)C1c1cc(Cl)c(O)c(OC)c1 (configuration not stated) | -0.43
Cc1ccc(OCC2CN(Cc3ccccc3)C(=O)O2)cc1 (configuration not stated) | 0.12
O=c1[nH]c2ccc([N+](=O)[O-])cc2nc1/C=C(\O)c1ccccc1 | 24*
FC(F)(F)c1c2c(nc3cc(-c4ccc(Cl)cc4)nn13)-c1ccccc1C2 | -1.3
Cc1ccc(N/C=C\c2nnnn2-c2ccccc2)cc1 | 1.8
CC1CCC(C2OC3CC4C5CCC6CC(O)CCC6(C)C5=CCC4(C)C3C2C)OC1 (configuration not stated) | -1.6
FC(F)(F)c1cc(-c2ccc3c(c2)OCO3)n[nH]1 | -0.7
CC(C)(C)c1ccc(N2C(=O)CC(C/C=C/c3ccccc3)C2=O)cc1 (configuration not stated) | 4.7*
COc1ccc2nc(N)sc2c1 | 0.42
Cc1ccc(S(=O)(=O)N=S(Cc2ccccc2)Cc2ccccc2)cc1 | -0.03
Cc1cc(N2CCN(S(=O)(=O)c3ccc(F)cc3)CC2)c2ccccc2n1 | 0.66
CC(CC(=O)O/N=C/c1ccc(Cl)cc1)S(=O)(=O)c1ccc(Cl)cc1 (configuration not stated) | 0.12
CCC(C)OC(=O)C(C)Oc1ccc2c(=O)c(-c3ccccc3Cl)coc2c1 (configuration not stated) | -2.2
Cc1ccc(C(C)C)c(OCc2nnc3c4cnn(Cc5ccccc5)c4ncn23)c1 | 0.43
O=C1CSc2nnc(-c3ccncc3)n21 | -0.97
Fc1ccc(C2Sc3ccccc3N=C3c4ccccc4CC32)cc1 (configuration not stated) | -5.7
CCOc1ccc2c(c1)CN(Cc1ccc(Cl)cc1)CO2 | 1.1
N/C(=N\OC(=O)c1ccc(Cl)cc1)c1ccc(S(=O)(=O)N2CCOCC2)cc1 | 0.39
Cc1ccc(-c2cc(Cc3cccn3-c3ccc(Cl)cc3)c(=O)[nH]n2)cc1 | 3.8*
CC(C)(C)c1ccc(C(=O)/C=c2\[nH]c(=O)/c(=C\c3cccs3)s2)cc1 | 3.4*
CCCCCOC(=O)C1=C(C)NC2=C(C(=O)CCC2)C1c1cc2c(cc1Cl)OCO2 (configuration not stated) | -0.61
CCNc1nc2ccc(Cl)cc2nc1NCC | 4.6*
SMILES | Dicer processing
O=C(c1cccc(Cl)c1)N(Cc1cccs1)C1CCS(=O)(=O)C1 (configuration not stated) | 1.8
CCCCCCSC1=C(C#N)C(=O)NC(CO)S1 (configuration not stated) | -2.3
C=CCOc1ccc(/C(O)=C2/C(=O)C(=O)N(CCCOC)C23C(=O)N(C)c2ccccc23)cc1 (configuration not stated) | 3.6*
O=C1NCCCCC1N1CCS(=O)(=O)CC1 (configuration not stated) | 2.4
COc1ccc(NC(=O)c2cc3nc(-c4ccco4)cc(C(F)(F)F)n3n2)cc1OC | -0.42
CS(=O)(=O)NCCSc1nnnn1-c1ccccc1 | -0.83
CC(NC(=O)c1nn2c(c1Br)NC(c1cccs1)CC2C(F)(F)F)c1ccccc1 (configuration not stated) | 1.8
Cc1nc2ccccc2n1CCN1CCOCC1 | -0.46
CCOC(=O)C1=C(C)NC2=C(C(=O)CCC2)C1c1ccc(C)s1 (configuration not stated) | -0.22
O=S(=O)(c1ccc(Cl)cc1)N1CCN(C2CCC(c3ccccc3)CC2)CC1 (configuration not stated) | 0.12
CCOc1ccccc1C1C(C(=O)OC)=C(C)NC2=C1C(=O)c1ccccc12 (configuration not stated) | 0.84
Cc1sc(-n2c(C)c3c(C)nnc(C)c3c2C)nc1-c1cccs1 | -0.51
FC(F)(F)C1=CC(c2ccc(Br)cc2)=NCCN1 | 3.6*
Cc1ccc(-c2n[nH]c(=S)o2)cc1 | 4.8*
O=S(=O)(CCNC1CCCCC1)c1ccc(Cl)cc1 | 0.13
O=C(c1cnn2c1NC(c1ccccc1)CC2C(F)(F)F)N1CCOCC1 (configuration not stated) | 1.3
N=C1C(c2nc3ccccc3s2)=C(O)CN1Cc1ccccc1 | 0.75
CCOC(=O)c1c(Nc2cccc(Cl)c2Cl)n[nH]c1C | 11
O=C(CSc1nn2cnnc2s1)N1CCc2ccccc21 | 3.1*
NC(=O)c1cnn2c1NCC=C2c1cccc(C(F)(F)F)c1 | -1
COc1ccccc1OCC(=O)N(Cc1cccs1)C1CCS(=O)(=O)C1 (configuration not stated) | 0.96
CCOc1ccc(S(=O)(=O)N2CCSC2c2cc(OC)ccc2OC)cc1 (configuration not stated) | 4.8*
O=S(=O)(NC1=NCCCN1)c1cc(C(F)(F)F)cc(C(F)(F)F)c1 | -1
CCOC(=O)C1SC(c2ccc(Cl)cc2)C(C#N)C1(O)c1ccccc1 (configuration not stated) | -0.9
COc1ccc(OCC(O)CNC(=O)Nc2ccc(OC(F)(F)F)cc2)cc1 (configuration not stated) | -0.31
SMILES | Dicer processing
O=C(O)CNC(=O)CSc1ccccn1 | 0.81
CC(C)COC(=O)c1ccc2c(c1)C1C=CCC1C(c1ccc(F)cc1)N2 (configuration not stated) | 0.97
Cc1ccc(-c2nc3cc(N)ccc3o2)cc1N | 0.6
Fc1ccc(Nc2nc(-c3ccccn3)cs2)cc1 | 2.6
COc1ccc(C(=O)O)c(OCC(=O)O)c1 | -1.8
Cc1ccc(S(=O)(=O)Oc2ccc(-c3ccc(OS(=O)(=O)c4ccc(C)cc4)cc3)cc2)cc1 | -0.18
CCCCc1c(C)c(C#N)c2nc3ccccc3n2c1-n1ccnc1C | 8.3*
Fc1ccc(Sc2ncnc3scc(-c4ccccc4)c23)cc1 | -1.1
c1ccc(C2=Nc3ccccc3C(c3ccncc3)=NN2)cc1 | -1.9

Screens (PubChem BioAssay)
